From PubChem BioAssay
Hits are enriched below; roughly 3.2% of the tested compounds scored in any of these assays.
Tau filament bind = binds recombinant human tau filaments | recombinant tau filaments, thioflavin S fluorescence, 15 h; filaments grown with octadecylsulfate alongside compound | Potency, µM (doses to about 57.1 µM), for inactives: at the top dose activity change, negative = inhibition | AID 596 | actives 2% (n = 71,000);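 note: % is set by controls: 0 for no effect and ±100 for the full control effect; actives lower thioflavin S fluorescence by blocking filaments or displacing dye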
Target sequence (P10636 whole entry, looked up): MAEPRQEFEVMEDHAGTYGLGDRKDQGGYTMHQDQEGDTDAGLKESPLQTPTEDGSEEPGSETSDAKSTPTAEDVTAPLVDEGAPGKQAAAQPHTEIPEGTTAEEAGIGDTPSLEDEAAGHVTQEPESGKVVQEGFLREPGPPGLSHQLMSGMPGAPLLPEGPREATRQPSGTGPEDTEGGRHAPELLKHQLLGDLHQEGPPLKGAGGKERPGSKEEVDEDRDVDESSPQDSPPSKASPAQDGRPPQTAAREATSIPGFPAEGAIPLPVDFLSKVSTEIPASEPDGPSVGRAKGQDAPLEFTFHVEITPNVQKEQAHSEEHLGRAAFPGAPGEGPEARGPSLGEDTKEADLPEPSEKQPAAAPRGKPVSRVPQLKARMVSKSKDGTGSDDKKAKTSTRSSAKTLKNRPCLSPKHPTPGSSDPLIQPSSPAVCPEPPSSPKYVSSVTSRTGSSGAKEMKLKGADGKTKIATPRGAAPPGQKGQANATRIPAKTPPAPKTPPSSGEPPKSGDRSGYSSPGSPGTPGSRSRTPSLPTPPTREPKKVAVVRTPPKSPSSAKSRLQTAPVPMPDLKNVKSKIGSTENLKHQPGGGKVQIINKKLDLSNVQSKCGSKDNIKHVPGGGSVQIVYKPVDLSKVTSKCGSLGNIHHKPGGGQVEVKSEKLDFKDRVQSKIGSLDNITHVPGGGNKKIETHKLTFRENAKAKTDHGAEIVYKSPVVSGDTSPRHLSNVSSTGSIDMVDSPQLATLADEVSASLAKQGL
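Quantitative HTS: thioflavine S signal from ODS-induced tau filaments, excited at 450 nm, emission 510 nm. Conditions: 1 uM tau, 30 uM ODS, 15 h at 37 C, pH 7.4.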
15-hLO inh = inhibitors of human 15-lipoxygenase (ALOX15); P16050; purified 15hLO-1, xylenol orange hydroperoxide absorbance; Potency, µM (highest dose often 57.1 µM), for inactives: at the top dose activity change, negative = inhibition, most hits filed as inhibitors; actives 1.4% (n = 74,000); AID 887; note: % is set by controls: 0 for no effect and ±100 for the full control effect; nearly all actives have a fitted effect of over 55% in size
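Quantitative HTS in 25 mM Hepes pH 7.5 containing 0.01% Triton X-100: human 15hLO-1 at 40 nM, arachidonic acid at 50 uM, 6 min turnover. Product quantified via ferrous oxidation/xylenol orange, 573:405 nm absorbance ratio.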
USP2a inh = blocks human ubiquitin-specific protease USP2a | Potency, µM (top dose mostly 38.3 µM), inactives show at the top dose activity change, negative = inhibition, hits mostly inhibitors | USP2a enzymatic assay, qHTS inhibition | actives 0.1% (n = 60,000); note: nearly all actives have a fitted effect of over 60% in size
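USP2 core (20 nM final) was preincubated with compound for 30 min at RT in 20 mM Tris-HCl pH 8.0, 2 mM CaCl2, 2 mM beta-mercaptoethanol; Ub-PLA2 (20 nM) plus NBD C6-HPC (20 uM) then added, fluorescence read after 2.5 h.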
Hsp90 Hop PPI = changes Hsp90-Hop TPR2A binding signal, up or down. AlphaScreen TPR2A-His6 binding biotin-Hsp90 C-terminal peptide. actives 0.44% (n = 71,000). Potency, µM (series often up to 57 µM), without a hit: at the highest dose activity change, negative = inhibition; active = well fitted curve in either direction with a large enough effect; inconclusive = small, poorly fitted or top-dose-only effect, or another doubt; note: % is set by controls: 0 for no effect and ±100 for the full control effect
* marks the source's active call; other numbers are inactive results; i = inactive; ? = inconclusive; · = no result given; ! = repeats disagree; [ ] = remark or other dose. Unless noted, calls come from the whole dose curve; as a rule, active = well fitted curve in the direction sought with a large enough effect; inconclusive = small, poorly fitted or top-dose-only effect, or another doubt; inactive = no such curve, though single readings can be large; an effect the other way counts as inactive or inconclusive. Potency is the fitted concentration of half-maximal effect.

SMILES | Tau filament bind | 15-hLO inh | USP2a inh | Hsp90 Hop PPI
NC[C@H](O)c1ccc(O)c(O)c1 | -10.8% | 9.0% | 2.1% | -11.9%
CCOc1ccccc1C(=O)Nc1cc(Cl)ccc1O | 112.4% | 10µM* | 12.6µM* | 2.9%
COc1cccc(Cn2c(=O)c(-c3cccs3)nc3cnc(Nc4cccc(OC)c4)nc32)c1 | i | -15.2% | 157.5% | 7.94µM*
CCC(=O)Nc1ccc(C(=O)Nc2ccc3c(c2)OCO3)cc1 | 7.5% | -2.7% | 2.9% | -12.0%
COCCN1CCn2c(nc3cc(NC(=O)c4ccc(OC)cc4)ccc32)C1 | 25.1µM* | ? | 42.3% | -14.0%
COC(=O)[C@](C)(N)Cc1ccc(O)cc1 | 2.3% | 6.9% | -1.6% | -6.4%
COc1ccc(C2c3c(oc4ccccc4c3=O)C(=O)N2c2ccccn2)cc1OC (configuration not stated) | -7.4% | 10.8% | · | -4.3%
COC(=O)[C@@H]1C[C@H]1[C@@H](NC(=O)OCc1ccccc1)c1ccccc1 | -3.2% | · | · | -3.1%
Cc1cccc2cc(CN(CCCO)C(=O)Nc3ccc(Cl)cc3)c(=O)[nH]c12 | 27.3% | -22.2% | 53.4% | -3.3%
COc1ccc(OC)c(NC(=O)C2CCCN(S(=O)(=O)c3c(C)noc3C)C2)c1 (configuration not stated) | 25.1µM* | -4.7% | 14.0% | -2.2%
COc1ccc(-n2c(=O)c(-c3ccccc3)nc3cnc(N4CCOCC4)nc32)cc1 | 2.6% | -11.1% | 54.3% | 5.6%
COc1cccc(-c2nc(NCc3ccccc3OC)c3ccccc3n2)c1 | 47.2% | 1.2% | ? | ?
COc1ccc(C(=O)N2CCC3(CC2)CCN(c2cccc(-c4ccccc4)c2)CC3)cc1 | -16.9% | -7.4% | 83.1% | -20.3%
COc1cccc(-c2nc(NCc3ccccc3)c3ccccc3n2)c1 | -4.8% | -24.1% | 115.9% | -6.8%
N#CC1=C(SCC(=O)NC2CC2)NC(=O)C(C#N)C12CCCCC2 (configuration not stated) | 13.1% | -9.8% | 6.8% | 1.6%
COc1ccc([C@@H]2[C@H]3CN(C(C)=O)CC=C3C(C#N)=C(N)C2(C#N)C#N)c2ccccc12 | 15.1% | 12.6µM* | 30.8% | -12.9%
COc1cc(C(=O)Nc2nc(-c3cccs3)cs2)cc(OC)c1OC | 31.8% | 15.8µM* | 34.6% | -1.7%
COc1ccc(C(=O)N2CCC[C@@]3(CCN(c4ccccc4)C3)C2)cc1 | -17.8% | -16.2% | 87.6% | -18.2%
Cc1ccc(-n2nnnc2SCC(N)=O)c(C)c1 | 2.9% | 2.5% | -3.2% | -5.2%
CCCNC(=O)c1cc(-c2ccc(O)cc2)on1 | -2.9% | 5.7% | · | -1.6%
Cc1cccc(S(=O)(=O)C(C#N)c2nc3ccccc3nc2N2CC(C)OC(C)C2)c1 (configuration not stated) | 142.4% | -19.0% | 6.8% | -2.5%
O=C(Oc1cccc2cccnc12)c1ccc(Br)o1 | -6.6% | 25.0% | ? | 25.1µM*
CCOc1ccccc1N1CCN(S(=O)(=O)c2ccc3c4c(cccc24)C(=O)N3)CC1 | 15.8µM* | -24.4% | 25.4% | -23.3%
CC(C)[C@@H](C(=O)O)N1C(=O)c2ccccc2C1=O | -4.7%[11.4 µM] | 4.6%[11.4 µM] | · | 3.2%[11 µM]
CC(=O)c1c(OC(=O)c2ccco2)c2ccccc2n1C | 7.5% | 25.1µM* | -13.5% | -3.5%
SMILES | Tau filament bind | 15-hLO inh | USP2a inh | Hsp90 Hop PPI
CCN(CC)c1ccc2c(Cl)c(Br)c(=O)oc2c1 | i | ? | ? | 25.1µM*
Nc1ccc(-c2cc(N)n(-c3ccccc3)n2)cc1 | ? | -7.2% | 11.0% | -11.2%
O=C1Nc2ccc(S(=O)(=O)N3CCCCCC3)c3cccc1c23 | 25.1µM* | 15.8µM* | · | 7.3%
COC(=O)C1C(=O)C2=C(CC1C)NC(C)=C(C(=O)OCCOc1ccccc1)C2c1ccc(C)o1 (configuration not stated) | 6.6% | -26.8% | 40.3% | 0.9%
Cc1ccc(-n2sc3ccccc3c2=O)cc1S(=O)(=O)N1CCCCC1 | -11.0% | 0.501µM* | 26.2% | -21.4%
CSc1nc(N)c2ncn([C@@H]3O[C@@H](COP(=O)(O)OP(=O)(O)O)[C@@H](O)[C@H]3O)c2n1 | 3.1% | 4.5% | -1.6% | -6.5%
C1N2CN3CN1CN(C2)C3 | · | 5.9% | -11.7% | ·
Cc1nc2cnc(Oc3ccccc3)nc2n(C2CC2)c1=O | 0.1% | -3.9% | 89.3% | -5.5%
CC[C@H]1C2=C3C(CC[C@H]4C(OCc5ccc(F)cc5C(F)(F)F)OC[C@](C)([C@@H]34)N(C(=O)OC(C)(C)C)C2)C2COC(=O)OCC21 (some centres not stated) | 63.5% | · | · | -1.6%
NC(Cc1ccccc1)(C(=O)O)C(=O)O | 5.3%[11.4 µM] | -2.6%[11.4 µM] | · | 3.9%[11 µM]
CCCCCCc1c(O)c2ccccc2[nH]c1=O | -16.7% | 0.8% | -4.1% | 2.5%
COc1cccc(Cn2c(=O)c(-c3ccc(Cl)cc3)nc3cnc(N4CCN(C)CC4)nc32)c1 | ? | -6.8% | 139.9% | -4.5%
CN(C)/C=N/c1sc2c(c1C#N)CCC2 | 8.8% | ? | -2.3% | -2.7%
COc1cc(C2c3c(oc4cc(C)c(C)cc4c3=O)C(=O)N2c2cc(C)ccn2)ccc1O (configuration not stated) | 5.01µM* | -6.0% | 14.3% | ?
CC(=O)OC/C=C(\C)CC/C=C(\C)CC/C=C(\C)CC/C=C(\C)CC/C=C(\C)CC/C=C(\C)CC/C=C(\C)CC/C=C(\C)CCC=C(C)C | · | -5.1% | -7.1% | ·
CNC(=O)Oc1ccc2c(c1)[C@@]1(C)CCN(C)C1N2C (some centres not stated) | · | -10.7% | -7.4% | ·
Nc1nc(Cl)nc2c1ncn2[C@@H]1O[C@@H](COP(=O)(O)OP(=O)(O)OP(=O)(O)O)[C@@H](O)[C@H]1O | -9.8% | 9.4% | -0.2% | -2.6%
Cc1nn2cc(-c3ccccc3)nc2s1 | 4.4% | 25.1µM* | -3.0% | 1.1%
O=C(NCCC1=CCCCC1)C1CCCN(S(=O)(=O)c2cccnc2)C1 (configuration not stated) | -0.1% | -6.9% | · | -1.1%[2.3 µM]
COc1ccc(OC)c(S(=O)(=O)Nc2ccc(O)c(Sc3ncn[nH]3)c2)c1 | 11.8% | 12.6µM* | -5.7% | -5.3%
O=C1C2=C(Nc3ccccc3SC2c2ccco2)c2ccccc21 (configuration not stated) | 3.98µM* | ? | 22.4% | ?
COc1ccc2nc(NC(=O)C3CCCN(S(=O)(=O)c4cccc5nonc45)C3)sc2c1 (configuration not stated) | 10µM* | ? | 28.2% | -27.8%
CCCn1c(-c2ccc(F)cc2)nc2c(NCCCCN(C)C)nc(C)nc21 | 9.2% | 5.0% | · | 2.0%
Cc1nc(NC2CCCCC2)c2nc(-c3ccccc3)n(CCN3CCCC3)c2n1 | -18.9% | -5.7% | · | -5.8%
O=C(O)C1=CC(=C(c2ccc(O)c(C(=O)O)c2)c2ccc(O)c(C(=O)O)c2)C=CC1=O | -4.8% | 2.51µM* | 20µM*! | ?
C=CCCCCCCCCCCC/C=C/C(O)COC(C)=O (configuration not stated) | · | 0.3% | 62.2% | ·
Cc1ccc(-n2nnnc2SCC(=O)NCCC2=CCCCC2)c(C)c1 | -6.2% | 31.6µM* | 5.3% | 10.7%
COc1nc(Nc2cccc(C)c2)nc(N2CCCCC2)n1 | 7.3% | 3.98µM* | -11.8% | 7.7%
